Each structure is given as a SMILES string. Values joined by “and” are separate entries in the source; they are usually repeats but may differ in a detail not shown here. Identical values can stand only once. Inconclusive results are not listed. A structure can be active in one record and inactive in another. Active and inactive are the calls of the source. Unless noted, calls follow the shape of the dose curve; as a rule, active = well fitted curve in the direction sought with a large enough effect in the repeat runs; inconclusive = weak or mixed curves; inactive = no such curve, though single readings can be large; an effect the other way counts as inactive or inconclusive.

We go through 32 compounds from PubChem BioAssay (Tox21).

Assay [1] can be described thus: qHTS assay to identify small molecule antagonists of the estrogen related receptor (ERR) signaling pathway from Tox21 library - cell viability counter screen (AID 1224834). Also: nearly all actives have a fitted effect of over 30% in size. A digest of the protocol: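 CellTiter-Fluor fluorescence, read after 30 min at 37 C, measures viability of ERR cells. Cells plated at 2,000/well and incubated 6 h before pin-tool compound addition, then exposed 17.5 hours at 37 C.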

Assay [2] concerns the target Luciferin 4-monooxygenase (Photinus pyralis) (UniProt P08659). Briefly: qHTS assay to identify small molecule inhibitors of firefly luciferase (AID 1224835). Also: nearly all actives have a fitted effect of over 25% in size. Put shortly:
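Inhibition of purified Photinus luciferase is measured by luminescence. Substrate levels (D-luciferin, ATP) sit at their KM values. Each compound is tested in a concentration series.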
On the technique in general: Quantitative high-throughput screening tests each substance at several concentrations.

The nature of assay [3]: qHTS assay to identify small molecule agonists of the constitutive androstane receptor (CAR) signaling pathway - cell viability counter screen (AID 1224836). Also: nearly all actives have a fitted effect of over 45% in size. A digest of the protocol: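 23 h treatment, 37 C, 5% CO2. Cell line: HepG2 stably expressing hCAR with a CYP2B6-2.2kb construct. Co-treatment: PK11195, 0.75 uM final. Read-out: CellTiter-Fluor fluorescence intensity.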

A short description of assay [4]: qHTS assay to identify small molecule antagonists of the constitutive androstane receptor (CAR) signaling pathway - cell viability counter screen (AID 1224837). Also: nearly all actives have a fitted effect of over 45% in size. A digest of the protocol: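 Cytotoxicity counter-screen: CellTiter-Fluor fluorescence after 23 h compound exposure (15-point qHTS) in double-stable HepG2-CYP2B6-hCAR cells, with 50 nM CITCO added.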
Assay [5] in a line: qHTS assay to identify small molecule antagonists of the estrogen related receptor signaling pathway with the pleiotropic PPARgamma coactivator (PGC) from Tox21 10K library - cell viability counter screen (AID 1224840; active = well fitted cell-killing curve with a large enough effect in the repeat runs, not every such curve was filed as active; also: nearly all actives have a fitted effect of over 40% in size). A digest of the protocol:
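Counter-screen for cytotoxicity: after 17.5 h compound exposure at 37 C, CellTiter-Fluor reagent added to PGC/ERR cells for 30 min and fluorescence read. Cells were seeded at 2,000 per well 6 h before dosing.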

The nature of assay [6]: qHTS assay to identify small molecule antagonists of the estrogen related receptor signaling pathway with the pleiotropic PPARgamma coactivator (PGC) from Tox21 10K library (AID 1224841; call rule not given here; also: actives are mostly falling curves and most rising ones were filed inactive; nearly all actives have a fitted effect of over 50% in size). Put shortly:
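Luminescence (One-Glo, 30 min at room temperature) after 18 h compound treatment at 37 C of PGC/ERR reporter cells plated at 2,000 cells/well and settled 6 h beforehand.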

A short description of assay [7]: qHTS assay to identify small molecule agonists of the estrogen related receptor signaling pathway with the pleiotropic PPARgamma coactivator (PGC) from Tox21 10K library (AID 1224842). Also: nearly all actives have a fitted effect of over 15% in size. Put shortly: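 Luminescence from One-Glo (30 min, room temperature) measured after PGC/ERR cells had 18 h at 37 C with pinned compound (23 nL in DMSO). Cells had been seeded at 2,000 per well and pre-incubated 6 h.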

Assay [8] deals with Thyrotropin receptor (Homo sapiens) (UniProt P16473). Briefly: qHTS assay to identify small molecule agonists of the thyroid stimulating hormone receptor (TSHR) signaling pathway (AID 1224843; calls by dose curve; also: nearly all actives have a fitted effect of over 45% in size). Put shortly:
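Agonist activity read as cAMP rise via d2/cryptate HTRF competition, 1 h room-temperature detection, in HEK293 cells expressing TSHR. Fifteen-point titrations, each run in triplicate, with a 30 min room-temperature incubation beforehand.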

Assay [9] has as its target Nuclear receptor subfamily 1 group I member 3 (Homo sapiens) (UniProt Q14994). Put plainly: qHTS assay to identify small molecule antagonists of the constitutive androstane receptor (CAR) signaling pathway (AID 1224838).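 Also: HepG2 cells stably expressing hCAR with CYP2B6 luciferase reporter stimulated by CITCO; nearly all actives have a fitted effect of over 40% in size.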 Put shortly: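 Antagonism measured as luciferase signal (ONE-Glo, 30 min, room temperature) in CAR-stimulated cells: HepG2-CYP2B6-hCAR double-stable line exposed 24 hr at 37 C to compound in a 15-point series plus 50 nM CITCO.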

The target is the same in assay [10]. Briefly: qHTS assay to identify small molecule agonists of the constitutive androstane receptor (CAR) signaling pathway (AID 1224839). Also: nearly all actives have a fitted effect of over 15% in size. Put shortly:
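Compounds tested at 15 concentrations on HepG2 cells stably harbouring hCAR and CYP2B6-2.2kb reporter constructs, co-treated with PK11195 (0.75 uM final), 24 h at 37 C; luminescent reporter signal quantified.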
Potency is read from the fitted curve at half-maximal effect.

Luciferin 4-monooxygenase (Photinus pyralis), sequence (P08659 whole entry, looked up): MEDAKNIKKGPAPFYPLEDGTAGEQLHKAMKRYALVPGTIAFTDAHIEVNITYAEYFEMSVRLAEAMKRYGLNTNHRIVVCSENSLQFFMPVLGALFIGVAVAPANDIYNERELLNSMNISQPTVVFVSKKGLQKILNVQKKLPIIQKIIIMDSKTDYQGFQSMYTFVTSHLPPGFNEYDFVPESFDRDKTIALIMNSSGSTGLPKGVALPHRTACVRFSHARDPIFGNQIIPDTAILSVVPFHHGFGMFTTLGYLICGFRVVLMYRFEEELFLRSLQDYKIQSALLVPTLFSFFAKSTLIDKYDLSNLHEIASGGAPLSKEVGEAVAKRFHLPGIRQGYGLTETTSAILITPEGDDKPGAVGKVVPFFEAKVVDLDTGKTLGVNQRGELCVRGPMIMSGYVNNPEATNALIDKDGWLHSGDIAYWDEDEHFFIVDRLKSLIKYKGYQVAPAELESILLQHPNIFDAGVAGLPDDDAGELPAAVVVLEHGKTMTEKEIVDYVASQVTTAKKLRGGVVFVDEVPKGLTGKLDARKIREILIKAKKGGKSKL
Thyrotropin receptor (Homo sapiens), sequence (P16473 whole entry, looked up): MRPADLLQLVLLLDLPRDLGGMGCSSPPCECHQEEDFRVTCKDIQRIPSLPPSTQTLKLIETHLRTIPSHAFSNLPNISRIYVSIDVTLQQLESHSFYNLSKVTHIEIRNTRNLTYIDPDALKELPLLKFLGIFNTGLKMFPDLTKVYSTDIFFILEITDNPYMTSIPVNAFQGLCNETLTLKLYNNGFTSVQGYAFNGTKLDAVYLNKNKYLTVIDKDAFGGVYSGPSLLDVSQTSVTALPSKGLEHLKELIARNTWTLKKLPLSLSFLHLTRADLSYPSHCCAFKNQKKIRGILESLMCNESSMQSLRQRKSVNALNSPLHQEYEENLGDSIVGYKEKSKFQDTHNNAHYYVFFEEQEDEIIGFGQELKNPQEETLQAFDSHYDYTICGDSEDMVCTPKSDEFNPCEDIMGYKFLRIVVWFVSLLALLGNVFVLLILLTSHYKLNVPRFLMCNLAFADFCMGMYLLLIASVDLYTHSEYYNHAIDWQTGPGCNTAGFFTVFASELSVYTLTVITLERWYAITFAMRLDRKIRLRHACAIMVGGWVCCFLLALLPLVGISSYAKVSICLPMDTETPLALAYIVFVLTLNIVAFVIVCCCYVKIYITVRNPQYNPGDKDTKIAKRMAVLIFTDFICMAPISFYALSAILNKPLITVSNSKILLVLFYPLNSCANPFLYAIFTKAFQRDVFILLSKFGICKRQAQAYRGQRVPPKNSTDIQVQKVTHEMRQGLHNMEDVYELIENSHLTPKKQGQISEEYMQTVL
Nuclear receptor subfamily 1 group I member 3 (Homo sapiens), sequence (Q14994 whole entry, looked up): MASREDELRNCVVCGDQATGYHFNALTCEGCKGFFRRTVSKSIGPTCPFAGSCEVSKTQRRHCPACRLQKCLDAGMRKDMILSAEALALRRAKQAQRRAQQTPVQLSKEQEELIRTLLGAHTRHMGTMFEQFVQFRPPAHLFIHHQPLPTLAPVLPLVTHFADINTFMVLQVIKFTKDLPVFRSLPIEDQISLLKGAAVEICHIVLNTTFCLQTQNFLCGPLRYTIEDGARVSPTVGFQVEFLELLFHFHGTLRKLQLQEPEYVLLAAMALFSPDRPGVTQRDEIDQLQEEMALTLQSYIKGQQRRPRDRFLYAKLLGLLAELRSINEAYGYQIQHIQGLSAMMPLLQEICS

Take `Clc1ccc(C(Cl)(Cl)Cl)cc1`: the Potency entry in assay [1], in assay [2], in [3], in assay [4], in assay [5] and in [6] was “inactive” each time. For the same compound, the Potency result in assay [7] and in [8] was “inactive” throughout.
Regarding `Cc1cccc(N=Nc2ccc(N(C)C)cc2)c1`, the Potency in [1] was 27.3 µM (active); in assay [2], 456 nM (active) and 894 nM (active); in assay [10] it was 2.78 µM (active) and 3.06 µM (active); in assay [7] it was 1.56 µM (active) and 2.73 µM (active). In addition, the Potency entry in [9] and in [6] was “inactive” throughout.
For `CSc1nc(NC(C)C)nc(NC(C)C)n1`, the Potency entry in [1], in assay [2], in assay [4], in assay [9], in assay [6] and in assay [7] was “inactive” throughout.
For `CCOP(=S)(OCC)OP(=S)(OCC)OCC`, the Potency entry in assay [1], in assay [3], in [4], in assay [9], in [10] and in assay [6] was “inactive” throughout. Besides, the Potency entry in [7] and in assay [8] was “inactive” in each case.
With `C[N+](C)(C)CC(=O)O`, the Potency entry in [1], in [2], in [4] and in [5] was “inactive” in each case.
Take `O=NN(c1ccccc1)c1ccccc1`: the Potency entry in assay [1], in assay [2], in [4] and in assay [8] was “inactive” in each case.
As to `O=P(OCCCl)(OCCCl)OCCCl`, the Potency result in assay [1], in assay [2], in assay [4], in assay [9], in [10] and in assay [7] was “inactive” throughout. Further, the Potency in assay [6] is 4.81 µM (active) and inactive.
For `Oc1ccc(Cl)cc1Cc1ccccc1`, the Potency entry in assay [2], in assay [4], in assay [9], in assay [5] and in [8] was “inactive” each time. Moreover, the Potency in assay [10] was 31 µM (active) and inactive.
As to `O=C1C(Cl)=C(Cl)C(=O)c2ccccc21`, the Potency in [1] is 61.3 µM (active) and 54.5 µM (active); in assay [2], 5.66 µM (active) and 5.64 µM (active); in assay [6] it was 34.5 µM (active) and 19.3 µM (active). The Potency entry in [4], in assay [5] and in assay [7] was “inactive” in each case.
Regarding `C=CC(Cl)CCl` (stereo not given), the Potency entry in assay [1], in [2], in assay [4], in assay [9], in assay [10] and in assay [8] was “inactive” each time.
`CNC(=O)CSP(=S)(OC)OC`: the Potency entry in [1], in assay [4], in [9], in assay [10] and in assay [8] was “inactive” each time.
On to `Cl`, for which the Potency result in assay [1], in assay [3], in assay [4] and in [5] was “inactive” throughout.
For `COc1ccc(CO)cc1`, the Potency result in assay [1], in [3], in assay [4] and in assay [8] was “inactive” throughout.
As to `CCOP(=S)(OCC)SCn1c(=O)oc2cc(Cl)ccc21`, the Potency is 38.2 µM (active) in assay [2]; 58.4 µM (active) and 24.3 µM (active) in assay [10]. The Potency entry in assay [4], in assay [9] and in assay [8] was “inactive” throughout.
Consider `CC(C)(c1ccccc1)c1ccc(O)cc1`, for which the Potency result in [2], in assay [3], in assay [4], in assay [9] and in assay [5] was “inactive” throughout. For the same compound, the Potency is 27.1 µM (active) and 13.7 µM (active) in [10]; 60.6 µM (active) and 54.5 µM (active) in assay [8].
`CC(C)(c1ccccc1)c1ccc(O)c(C(C)(C)c2ccccc2)c1`: the Potency was 54 µM (active) and 54.5 µM (active) in assay [1]; 7.7 µM (active) in [10]; 54 µM (active) and 54.5 µM (active) in assay [5]; 48.1 µM (active) in assay [6]; 54.5 µM (active) in assay [8]. For the same compound, the Potency result in assay [2] and in [7] was “inactive” in each case.
Regarding `CCC[CH2][Sn]([Cl])([Cl])[CH2]CCC`, the Potency is 981 nM (active) and 1.09 µM (active) in assay [1]; 0.874 µM (active) in [3]; 874 nM (active) and 864 nM (active) in [4]; 552 nM (active) and 686 nM (active) in [9]; 196 nM (active) and 96.9 nM (active) in [6]. Moreover, the Potency result in assay [10] and in assay [7] was “inactive” in each case.
`OC(c1ccc(Cl)cc1)(c1cncnc1)c1ccccc1Cl` (stereo not given): the Potency in assay [1] is 27.8 µM (active) and 43.3 µM (active); in assay [2], 81.1 µM (active) and inactive; in [4], 55.4 µM (active); in [9], 62.2 µM (active) and inactive; in assay [6], 24.8 µM (active) and inactive. For the same compound, the Potency entry in [10] and in [7] was “inactive” in each case.
For `CC(C)Nc1ccc(Nc2ccccc2)cc1`, the Potency in [1] is 27.2 µM (active) and 61.1 µM (active); in assay [2], 31.6 µM (active) and 35.6 µM (active); in assay [4], 54.3 µM (active); in assay [10] it was 13.6 µM (active) and 27.3 µM (active); in [6], 54.3 µM (active) and inactive; in assay [7], “inactive and 19.3 µM (active)”. In addition, the Potency result in [9] is “inactive”.
Consider `CC1CC(=O)O1` (stereo not given), for which the Potency result in assay [1], in assay [2], in [4], in assay [5] and in assay [8] was “inactive” in each case.
As to `Cc1ccc(N=CN(C)C=Nc2ccc(C)cc2C)c(C)c1`, the Potency result in [1], in assay [2], in [4], in [9], in [10] and in assay [8] was “inactive” each time.
Turning to `[Cl-].[Cl-].[Cl-].[Fe+3]`, the Potency entry in [1], in assay [4] and in assay [5] was “inactive” in each case.
Take `Cn1c(-c2ccccc2)cc(-c2ccccc2)[n+]1C`: the Potency entry in [1], in [2], in assay [4], in assay [9], in assay [10] and in assay [7] was “inactive” throughout. For the same compound, the Potency entry in assay [8] is “inactive”. Besides, the Potency in assay [6] was 8.62 µM (active) and 27.3 µM (active).
Take `CCC1(c2ccc(N)cc2)CCC(=O)NC1=O` (stereo not given): the Potency result in assay [1], in assay [2], in assay [4], in assay [5], in assay [6] and in assay [7] was “inactive” throughout.
With `CS(=O)(=O)NC(=O)c1cc(Oc2ccc(C(F)(F)F)cc2Cl)ccc1[N+](=O)[O-]`, the Potency result in assay [1], in assay [2], in assay [4], in assay [9], in [5] and in assay [8] was “inactive” in each case.
Turning to `ClCc1ccccn1`, the Potency result in [1], in assay [2], in assay [4], in assay [9], in [10] and in [8] was “inactive” each time.
Regarding `CCN(CC)C(=O)C(C)Oc1cccc2ccccc12` (stereo not given), the Potency entry in assay [2], in assay [4], in assay [9] and in assay [5] was “inactive” in each case. For the same compound, the Potency is 54.9 µM (active) and 61.1 µM (active) in [10]; “inactive and 30.6 µM (active)” in [8].
Turning to `CC(C)COC(=O)c1ccccc1C(=O)OCC(C)C`, the Potency result in assay [1], in [2], in [4], in assay [5] and in assay [8] was “inactive” each time.
On to `O=C1CCCO1`, for which the Potency result in assay [1], in assay [2], in [4], in [9], in [10] and in [6] was “inactive” throughout. Also, the Potency result in [7] and in [8] was “inactive” in each case.
As to `CC(C)(c1ccc(OCC2CO2)cc1)c1ccc(OCC2CO2)cc1` (stereo not given), the Potency entry in [1], in [2], in [4], in assay [9], in assay [10] and in assay [7] was “inactive” throughout. The Potency entry in assay [8] was “inactive”. Further, in [6], the Potency was 69.5 µM (active) and inactive.
On to `CCOC(=O)c1ccccc1N`, for which the Potency entry in assay [1], in assay [2], in [4], in assay [9], in [10] and in assay [5] was “inactive” in each case. In assay [8], the Potency entry was “inactive”.
Regarding `COP(=S)(OC)SCn1nnc2ccccc2c1=O`, the Potency was 39.1 µM (active) and 39.9 µM (active) in assay [2]; 61.1 µM (active) in assay [6]. In addition, the Potency entry in assay [4], in assay [9], in assay [5], in assay [7] and in [8] was “inactive” in each case.
